This is part of a sample that, as a whole, favours compounds with a hit. Of some 83,000 tested, about 20% had one in any assay.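 Assay: single dose, 48 h. Readout: percent growth (0 = no net growth; negative = cell death). Active: <10.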 Values without a mark were called inactive. The source made the active and inactive calls.
test system: SK-MEL-5 melanoma; test: NCI-60 one-dose screen, 48 h (100 = growth as untreated, 0 = no growth, -100 = all killed); settings: 10 µM unless noted

Q: For `COc1cc(/C=C/C(=O)c2ccc(Nc3ncnc4ccccc34)cc2)cc(OC)c1`, which growth is on record?
A: The growth was 90.8%.

Q: For `COc1ccc(C(=O)c2cc3c(N)c(C(=O)Nc4cccc(OC)c4)sc3nc2C)cc1`, which growth is on record?
A: The growth was 15.3%.

Q: How did the growth turn out when `CCC(C)N(CCNc1cc(OC)cc2cccnc12)CCC(C)C` (stereo unspecified) was run?
A: The growth was 95.2%.

Q: How did the growth turn out when `S=c1[nH]cccc1-c1nnc2n1Nc1nc3ccccc3cc1CS2` was run?
A: Its growth is 97.4%.

Q: How did the growth turn out when `NC(=O)C1(N2CCCCC2)CCN(CCCC(=O)c2ccc(F)cc2)CC1` was run?
A: Its growth is 4.4% (active).

Q: `O=S(=O)(c1cccc(NC2=Nc3cccc4cccc2c34)c1)N1CCCC1` was tested. Which growth did it give?
A: The growth was 44.7%.

Q: For `OC1(c2ccc(Cl)c(C(F)(F)F)c2)CCN(CCCC(c2ccc(F)cc2)c2ccc(F)cc2)CC1`, which growth is on record?
A: Its growth is -93.5% (active).

Q: For `O=c1[nH]nc(-c2ccc(Br)cc2)cc1Cc1ccc(O)cc1`, which growth is on record?
A: The growth was 87.1%.

Q: How did the growth turn out when `N/C(=N\N=C\c1cc2ccccc2s1)N/N=C/c1cc2ccccc2s1` was run?
A: Its growth is 98%.

Q: With `COc1ccc(C(=O)c2cc3c(N)c(C(=O)Nc4ccc(Br)cc4)sc3nc2C)cc1` as the molecule, how does the growth read?
A: Its growth is 81.5%.

Q: Which growth does the source give for `CC1=NNC(=O)C1CCC(=O)N/N=C(\C)c1ccc2ccccc2c1` (stereo unspecified) here?
A: Its growth is 105%.

Q: Which growth does the source give for `O=C(O)c1cn(C2CC2)c2cc(N3CCN(C(=O)C[n+]4cccc5ccccc54)CC3)c(F)cc2c1=O` here?
A: The growth was 94.6%.

Q: `COc1ccc(Cn2nc(-c3ccccc3)c3c2CCc2cnoc2-3)cc1` was tested. Which growth did it give?
A: The growth was 74.5%.

Q: With `O=C(O)CNC(=O)CN1C(=O)c2ccccc2C1=O` as the molecule, how does the growth read?
A: Its growth is 99.6%.

Q: For `O=C1CCCCCCCCC(O)C(O)CCCC(c2cccs2)O1` (stereo unspecified), which growth is on record?
A: Its growth is 91%.

Q: `CC1CCN(C(=O)OCc2nc3nc(Cl)nc(N4CCOCC4)c3[nH]2)CC1` was tested. Which growth did it give?
A: The growth was -27.3% (active).

Q: How did the growth turn out when `COc1cc(C2CC(c3cccc(Nc4ccncc4)c3)=NN2c2cc(Cl)cc(Cl)c2)cc(OC)c1OC` (stereo unspecified) was run?
A: The growth was 2.57% (active).

Q: With `COC(=O)Nc1ccc(NC(=O)OC)cc1` as the molecule, how does the growth read?
A: The growth was 99.1%.

Q: `COc1ccc(C(=O)c2cc3c(N)c(C(=O)Nc4cccc(Cl)c4C)sc3nc2C)cc1` was tested. Which growth did it give?
A: Its growth is -23.8% (active).

Q: With `COc1ccc(-c2nc(SC)nc(N3CCOCC3)c2C#N)cc1` as the molecule, how does the growth read?
A: The growth was 98.4%.

Q: `CC(=O)NCCCS(=O)(=O)O` was tested. Which growth did it give?
A: Its growth is 120%.

Q: With `Cn1c(COC(=O)NCCN2CCOCC2)nc2c(N3CCOCC3)nc(-c3ccccc3)nc21` as the molecule, how does the growth read?
A: Its growth is -93.6% (active).

Q: Which growth does the source give for `CC(C)Sc1nc(NN)c(C#N)c(-c2ccccc2)n1` here?
A: Its growth is 99.7%.

Q: Which growth does the source give for `COc1ccc(-c2nc(SCC(C)C)nc(N/N=C(/C)c3ccc(OC)c(OC)c3)c2C#N)cc1` here?
A: Its growth is 74.6%.

Q: `COc1cc2nnn3c4ncccc4c(N=O)c3c2cc1OC` was tested. Which growth did it give?
A: The growth was 113%.

Q: With `COc1ccccc1-c1c(-c2ccc(Cl)cc2)c2cc3c(cc2[nH]c1=O)OCCO3` as the molecule, how does the growth read?
A: The growth was 63.8%.

Q: With `O=S(=O)(NCCNc1nccc(-c2c(-c3ccc(F)c(O)c3)nc3sccn23)n1)c1ccccc1` as the molecule, how does the growth read?
A: The growth was 58.1%.

Q: With `CC(C)(O)C1CCCN1C(=O)c1ccccc1I` (stereo unspecified) as the molecule, how does the growth read?
A: The growth was 92.9%.

Q: Which growth does the source give for `O=C(OCc1nc2nc(Cl)nc(N3CCOCC3)c2[nH]1)n1ccnc1` here?
A: Its growth is 20.1%.

Q: `Cc1c([N+](=O)[O-])cc(C(C)(C)C)cc1[N+](=O)[O-]` was tested. Which growth did it give?
A: The growth was 99.7%.

Q: `O=C(N/N=C/c1ccc(F)cc1)c1ccccc1Nc1cccc(C(F)(F)F)c1` was tested. Which growth did it give?
A: Its growth is 109%.

Q: For `COc1cccc(/C=C2\COc3ccc(-c4ccccc4)cc3C2=O)c1`, which growth is on record?
A: The growth was 24%.

Q: `CN1CCN(c2cc(F)c(NC3=C(Cl)C(=O)c4ncccc4C3=O)c(F)c2)CC1` was tested. Which growth did it give?
A: The growth was -91.7% (active).

Q: `Cc1cc(NC(=O)c2cnc(N3CCN(CCOCCOCCOCCOCCC(=O)N[C@H](C(=O)N4C[C@H](O)C[C@H]4C(=O)N[C@@H](C)c4ccc(-c5scnc5C)cc4)C(C)(C)C)CC3)cn2)c2ncccc2c1` was tested. Which growth did it give?
A: The growth was -41.1% (active).

Q: How did the growth turn out when `COc1ccc(-c2ncc(-c3ccccc3)[nH]2)cc1OC` was run?
A: Its growth is 106%.

Q: `O=C(CN1CCOCC1)Nc1ccc2ncnc(Nc3ccc(Oc4cccc(F)c4)c(Cl)c3)c2c1` was tested. Which growth did it give?
A: Its growth is 68.5%.

Q: How did the growth turn out when `O=C1Nc2c(ccc(Cl)c2Cl)/C1=C/c1ccc(F)cc1` was run?
A: The growth was 86.8%.

Q: With `COc1ccc(-c2nc(N/N=C/c3c[nH]c4ccccc34)nc(N3CCOCC3)c2C#N)cc1` as the molecule, how does the growth read?
A: The growth was 101%.

test system: UACC-62 melanoma; test: as above; settings: 10 µM unless noted

Q: Which growth does the source give for `COc1cc(/C=C/C(=O)c2ccc(Nc3ncnc4ccccc34)cc2)cc(OC)c1` here?
A: Its growth is 76.9%.

Q: With `COc1ccc(C(=O)c2cc3c(N)c(C(=O)Nc4cccc(OC)c4)sc3nc2C)cc1` as the molecule, how does the growth read?
A: Its growth is 44.5%.

Q: `CCC(C)N(CCNc1cc(OC)cc2cccnc12)CCC(C)C` (stereo unspecified) was tested. Which growth did it give?
A: Its growth is 94.2%.

Q: How did the growth turn out when `S=c1[nH]cccc1-c1nnc2n1Nc1nc3ccccc3cc1CS2` was run?
A: The growth was 91.2%.

Q: `NC(=O)C1(N2CCCCC2)CCN(CCCC(=O)c2ccc(F)cc2)CC1` was tested. Which growth did it give?
A: The growth was 29.3%.

Q: For `O=S(=O)(c1cccc(NC2=Nc3cccc4cccc2c34)c1)N1CCCC1`, which growth is on record?
A: The growth was 51.7%.

Q: For `OC1(c2ccc(Cl)c(C(F)(F)F)c2)CCN(CCCC(c2ccc(F)cc2)c2ccc(F)cc2)CC1`, which growth is on record?
A: The growth was -92.6% (active).

Q: With `O=c1[nH]nc(-c2ccc(Br)cc2)cc1Cc1ccc(O)cc1` as the molecule, how does the growth read?
A: Its growth is 85.6%.

Q: With `N/C(=N\N=C\c1cc2ccccc2s1)N/N=C/c1cc2ccccc2s1` as the molecule, how does the growth read?
A: Its growth is 95.3%.

Q: For `COc1ccc(C(=O)c2cc3c(N)c(C(=O)Nc4ccc(Br)cc4)sc3nc2C)cc1`, which growth is on record?
A: Its growth is 73.4%.

Q: With `CC1=NNC(=O)C1CCC(=O)N/N=C(\C)c1ccc2ccccc2c1` (stereo unspecified) as the molecule, how does the growth read?
A: Its growth is 97.5%.

Q: How did the growth turn out when `O=C(O)c1cn(C2CC2)c2cc(N3CCN(C(=O)C[n+]4cccc5ccccc54)CC3)c(F)cc2c1=O` was run?
A: The growth was 42.7%.

Q: `COc1ccc(Cn2nc(-c3ccccc3)c3c2CCc2cnoc2-3)cc1` was tested. Which growth did it give?
A: Its growth is 51.5%.

Q: With `O=C(O)CNC(=O)CN1C(=O)c2ccccc2C1=O` as the molecule, how does the growth read?
A: The growth was 108%.

Q: For `O=C1CCCCCCCCC(O)C(O)CCCC(c2cccs2)O1` (stereo unspecified), which growth is on record?
A: Its growth is 81.8%.

Q: How did the growth turn out when `CC1CCN(C(=O)OCc2nc3nc(Cl)nc(N4CCOCC4)c3[nH]2)CC1` was run?
A: The growth was -94.1% (active).

Q: `COc1cc(C2CC(c3cccc(Nc4ccncc4)c3)=NN2c2cc(Cl)cc(Cl)c2)cc(OC)c1OC` (stereo unspecified) was tested. Which growth did it give?
A: Its growth is 94.5%.

Q: With `COC(=O)Nc1ccc(NC(=O)OC)cc1` as the molecule, how does the growth read?
A: Its growth is 103%.

Q: Which growth does the source give for `COc1ccc(C(=O)c2cc3c(N)c(C(=O)Nc4cccc(Cl)c4C)sc3nc2C)cc1` here?
A: The growth was 32%.

Q: `COc1ccc(-c2nc(SC)nc(N3CCOCC3)c2C#N)cc1` was tested. Which growth did it give?
A: Its growth is 83.5%.

Q: With `CC(=O)NCCCS(=O)(=O)O` as the molecule, how does the growth read?
A: Its growth is 101%.

Q: How did the growth turn out when `Cn1c(COC(=O)NCCN2CCOCC2)nc2c(N3CCOCC3)nc(-c3ccccc3)nc21` was run?
A: The growth was -93.6% (active).

Q: How did the growth turn out when `CC(C)Sc1nc(NN)c(C#N)c(-c2ccccc2)n1` was run?
A: The growth was 90.6%.

Q: With `COc1ccc(-c2nc(SCC(C)C)nc(N/N=C(/C)c3ccc(OC)c(OC)c3)c2C#N)cc1` as the molecule, how does the growth read?
A: The growth was 81.2%.

Q: How did the growth turn out when `COc1cc2nnn3c4ncccc4c(N=O)c3c2cc1OC` was run?
A: Its growth is 86.3%.

Q: `COc1ccccc1-c1c(-c2ccc(Cl)cc2)c2cc3c(cc2[nH]c1=O)OCCO3` was tested. Which growth did it give?
A: Its growth is 71%.

Q: With `O=S(=O)(NCCNc1nccc(-c2c(-c3ccc(F)c(O)c3)nc3sccn23)n1)c1ccccc1` as the molecule, how does the growth read?
A: Its growth is -0.791% (active).

Q: `CC(C)(O)C1CCCN1C(=O)c1ccccc1I` (stereo unspecified) was tested. Which growth did it give?
A: Its growth is 64.3%.

Q: `O=C(OCc1nc2nc(Cl)nc(N3CCOCC3)c2[nH]1)n1ccnc1` was tested. Which growth did it give?
A: Its growth is -80.4% (active).

Q: Which growth does the source give for `Cc1c([N+](=O)[O-])cc(C(C)(C)C)cc1[N+](=O)[O-]` here?
A: The growth was 103%.

Q: `O=C(N/N=C/c1ccc(F)cc1)c1ccccc1Nc1cccc(C(F)(F)F)c1` was tested. Which growth did it give?
A: The growth was 101%.

Q: How did the growth turn out when `COc1cccc(/C=C2\COc3ccc(-c4ccccc4)cc3C2=O)c1` was run?
A: Its growth is 38%.

Q: Which growth does the source give for `CN1CCN(c2cc(F)c(NC3=C(Cl)C(=O)c4ncccc4C3=O)c(F)c2)CC1` here?
A: The growth was -45.6% (active).

Q: For `Cc1cc(NC(=O)c2cnc(N3CCN(CCOCCOCCOCCOCCC(=O)N[C@H](C(=O)N4C[C@H](O)C[C@H]4C(=O)N[C@@H](C)c4ccc(-c5scnc5C)cc4)C(C)(C)C)CC3)cn2)c2ncccc2c1`, which growth is on record?
A: Its growth is -57.1% (active).

Q: Which growth does the source give for `COc1ccc(-c2ncc(-c3ccccc3)[nH]2)cc1OC` here?
A: The growth was 95.3%.

Q: How did the growth turn out when `O=C(CN1CCOCC1)Nc1ccc2ncnc(Nc3ccc(Oc4cccc(F)c4)c(Cl)c3)c2c1` was run?
A: The growth was 76.7%.

Q: For `O=C1Nc2c(ccc(Cl)c2Cl)/C1=C/c1ccc(F)cc1`, which growth is on record?
A: Its growth is 79.6%.

Q: With `COc1ccc(-c2nc(N/N=C/c3c[nH]c4ccccc34)nc(N3CCOCC3)c2C#N)cc1` as the molecule, how does the growth read?
A: Its growth is 106%.
